The text below walks through data of the supplement of paper PMC11417369.

The full ranking holds about 25,000 sequences; the median of “ln(normalized median fluorescence intensity)” is about 9.7, and the highest 2% start at about 11. The list comes from a sample in which the highest values are over-represented; it also holds similar and randomly drawn sequences.

The subject of the assay is PfAP2-HC AP2 domain (GST-tagged). The assay can be described thus: gcPBM binding intensity (ln(normalized median fluorescence intensity)); higher = stronger DNA binding. The method in brief: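 The binding buffer was 1× PBS containing 1% milk, 0.2 mg/ml BSA, 0.5% salmon testes DNA and 0.03% Triton X-100. In it, GST-tagged P. falciparum DNA-binding domains expressed in E. coli were applied for 1 h to an Agilent 4 × 180k array of primer-extended double-stranded 36-bp intergenic genomic probes plus negative controls. Binding intensity, read with Alexa488 anti-GST antibody and a 488 nm scan, is the highest Masliner-normalised natural-log median intensity across replicate spots of either probe orientation.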
“CAAAGACACAAACACACACACACATACATACATACA [CACACA_site453]”: the “gcPBM binding intensity (ln)” value was 11.3.
Take “AAAAAAAATACATACACACACACACCCACATATATA [CACACA_site3561]”: the “gcPBM binding intensity (ln)” value was 10.6.
In the case of “TGTTGTAACAAAAGTACACACACATTTCTATAAATT [CACACA_site8894]”, the “gcPBM binding intensity (ln)” value came out at 9.86.
For the sequence “TATAAAAATAAGCACACACACAAATATAGATTTATT [CACACA_site6558]”, the “gcPBM binding intensity (ln)” value was 11.3.
The result for “ATATATAACGGGCACACACACATTTACGTATGAATA [CACACA_site1833]” reads 11.1; that for “AAAAAAAAAAAAAACACACATACACGCCCACCCATA [CACACA_site3391]”, 10.4; that for “ATATAATATATATATAAACACACAAAAAAAATTATA [CACACA_site8434]”, 9.97.
As for “AATGGTAATCCACATACACACACACCGACACATATA [CACACA_site8876]”, the “gcPBM binding intensity (ln)” value amounted to 11.1.
The result for “TAGAAGCATTGACACACACACATACATACACATACA [CACACA_site6802]” reads 11.2.
For “AAAATAATGTATATAGTGCAAATGAAAACGAAAAAA [GTGCAC_site9455]”, the “gcPBM binding intensity (ln)” value was 10.1.
Consider “TTTTTAAATATAAACAAAAAAAAAAAATATATCAAT [XGTACX_negctrl_site328]”, for which the “gcPBM binding intensity (ln)” value stood at 9.43.
With “ATTTTATATACACTTTGTACTTATTTTATTCTTCTT [XGTACX_site4200]”, the “gcPBM binding intensity (ln)” value amounted to 9.93.
On to “CACACGCACGAACACACACACATATAAATATAAATA [CACACA_site6299]”, for which the “gcPBM binding intensity (ln)” value was 10.2.
The result for “CAAAATAATATATATACACACACACCGATATATATA [CACACA_site8082]” reads 10.8.
The result for “ATATACTATTAACCACATATGTGTGTTAATTTATAT [GTGCAC_negctrl_site315]” reads 9.79; that for “TTAATACCCAGACACACACACACAAAATAAAATACA [CACACA_site7968]”, 11; that for “TGAATAAATCAAAGCACACATACACCCACATATATA [CACACA_site286]”, 10.2.
Regarding “AAAAAAAAAAAAAACACACACACACGCATACACATA [CACACA_site7364]”, the “gcPBM binding intensity (ln)” value is 10.7.
Consider “AAAAAATTAATAAAAACACACAAAAAAAATAAACAA [CACACA_site1907]”, for which the “gcPBM binding intensity (ln)” value was 9.95.
With “TATGGTAAATACAACACACACACATATGTATTTATA [CACACA_site4666]”, the “gcPBM binding intensity (ln)” value worked out at 10.3.
“ATCTTATATGATCACACACACACGCACAAAACAGAA [CACACA_site4913]”: the “gcPBM binding intensity (ln)” value was 10.4.
On to “TTTATTTATTTATTCTTATTTTTTTTTTTTTTTACT [CACACA_negctrl_site257]”, for which the “gcPBM binding intensity (ln)” value was found to be 9.49.
“AAGGTAAACAGACACACACACATACAAAAAAAAAAA [CACACA_site3768]”: the “gcPBM binding intensity (ln)” value is 10.8.
As for “TGATTATAGACACGCGCACACACAACAAAAAAAAAA [CACACA_site9179]”, the “gcPBM binding intensity (ln)” value was found to be 10.1.
As to “AAAAAAAACAGACACACACACACATATACATACATA [CACACA_site2665]”, the “gcPBM binding intensity (ln)” value came to 11.5.
In the case of “TATCATTGTTCATGCTTGCACTTTTGTTACTGTTCC [GTGCAC_site9425]”, the “gcPBM binding intensity (ln)” value was 9.87.
The result for “ATCAAGCACCAACACACACACACACCCCCACCCACA [CACACA_site370]” reads 11.3.
Consider “GTACCTATTTCATACACACACACACCCAAACAAACA [CACACA_site976]”, for which the “gcPBM binding intensity (ln)” value turned out to be 10.5.
The result for “CCACACTTAAAATACACACACACCAAAAAAAAAAAA [CACACA_site2709]” reads 11.3; that for “TGATAATAAGCATACACACACACACCCAAAAAAAAA [CACACA_site721]”, 11.2; that for “TTTTACCTAAATATCACACATATTTAAATATATATA [CACACA_site5597]”, 9.57.
In the case of “AAAGAAAGAAAGAATACACACACACCGATATATATA [CACACA_site9246]”, the “gcPBM binding intensity (ln)” value was 10.3.
As to “ATATTTGTAATTATTAAACACACACTAATTATATAT [CACACA_site8803]”, the “gcPBM binding intensity (ln)” value was 9.9.
As for “GTATTATATTTTAATACACACCCAAATATTAAAAAG [CACACA_site8968]”, the “gcPBM binding intensity (ln)” value worked out at 9.77.
Regarding “CACACCACCAACAAAAGTACATACATATATATATAT [XGTACX_site5781]”, the “gcPBM binding intensity (ln)” value came out at 9.82.
On to “TTTTAATTAGTACAAACACACATATACACCCAAAAA [CACACA_site5422]”, for which the “gcPBM binding intensity (ln)” value worked out at 10.
Consider “CATATAAAAATATGCACACACAGGAATACAAACATA [CACACA_site684]”, for which the “gcPBM binding intensity (ln)” value came to 10.3.
For the sequence “AAAATACAGAAACACACACACACACCCATATATATA [CACACA_site3559]”, the “gcPBM binding intensity (ln)” value came to 10.7.
“TCATTTTATTTTTTCACACACACATATATATATATA [CACACA_site3333]”: the “gcPBM binding intensity (ln)” value was 10.2.
In the case of “AATATAAATAAAAACACACACACACCCATATATATA [CACACA_site2267]”, the “gcPBM binding intensity (ln)” value is 11.3.
The result for “AAAAAAAAAAAAAAGACACACATATATATATATATA [CACACA_site633]” reads 9.63; that for “AAAATATATATTAACACACACACAAAAAAAAAAAAA [CACACA_site1325]”, 11.2.
Turning to “TATTTAAAATAATGTGCAAAAGAATAAATAAATAAA [TGCATGCA_negctrl_site194]”, the “gcPBM binding intensity (ln)” value is 9.74.
As for “AATAATAAATCAAACTGTACATATATTTTCAATCTA [XGTACX_site3344]”, the “gcPBM binding intensity (ln)” value was found to be 9.61.
As to “CACGCGCACGAACACACACACACACGCATATAAATA [CACACA_site7103]”, the “gcPBM binding intensity (ln)” value turned out to be 11.
“TATATAGCTAAAAACACACAAATATGTACACATAAA [CACACA_site7665]”: the “gcPBM binding intensity (ln)” value stood at 9.88.
Turning to “ATGTTAAACAAATCTATACACACGTATATGACAAAA [CACACA_site1783]”, the “gcPBM binding intensity (ln)” value was determined as 9.71.
The result for “TATTAATACAGACACACACACACACCCAATAAAATA [CACACA_site243]” reads 10.8; that for “AAAAAAAAAAAACACACACACACAAATACATACACA [CACACA_site706]”, 10.7.
The result for “ATGAATAATTAATGATGTACTTAAAAAAAAAAATAT [XGTACX_site6346]” reads 9.53; that for “ATATATATATAATGAAGTACGAAAAAATAAGAAATG [XGTACX_site4001]”, 9.9.
“TATGTGAATATAATCACACACAATACGGAAACCCAC [CACACA_site2725]”: the “gcPBM binding intensity (ln)” value was 9.99.
With “AAAAAAAAAAAAAACACACACATACACCCAAAAATG [CACACA_site4223]”, the “gcPBM binding intensity (ln)” value was found to be 10.3.
Turning to “AAAAAGGATAAACACACACACACACCGATATATATA [CACACA_site8206]”, the “gcPBM binding intensity (ln)” value came to 11.
As for “TCAAGTTTATATTAACTATTTATGAAAAAAAAAAGA [CACACA_negctrl_site902]”, the “gcPBM binding intensity (ln)” value turned out to be 9.38.
With “CATACCTATAGACACACACACACACGCACGCACAAA [CACACA_site6374]”, the “gcPBM binding intensity (ln)” value was 10.4.
For the sequence “CGTATTTATATAATTACACACCATATTTTAATTATT [CACACA_site5960]”, the “gcPBM binding intensity (ln)” value was found to be 9.76.
The result for “AATAACCACCAACACACACACATATATATATATATA [CACACA_site3540]” reads 10.2.
As to “AAGATAATTACGCACACACACACACGCCCACAACTA [CACACA_site7255]”, the “gcPBM binding intensity (ln)” value is 11.4.
In the case of “AAAAAAAAAAAAAGCACACACACATATGCGTATATA [CACACA_site953]”, the “gcPBM binding intensity (ln)” value is 10.3.
The result for “AACTTTATTCCTAATTGTACACATATATATATATAT [XGTACX_site6823]” reads 10; that for “TGCATATACGCAAGCACACATATATATATATATATA [CACACA_site1069]”, 9.6; that for AAATACTTATTCGTGGTGCAACAATTTTAAAAATTA, 9.49.
As to “TATACAGATAAATACACACACATATATATATATATA [CACACA_site4178]”, the “gcPBM binding intensity (ln)” value is 9.86.
The result for “AATAGTAAAAGATATACACACACCAAAAAATAGAAT [CACACA_site2289]” reads 11.6; that for “TGGTAATACACATACACACACACATACACATATATA [CACACA_site7312]”, 11.4; that for “CACGCATACAGACACACACACACACGGATATAAATA [CACACA_site6445]”, 11.6.
“AATACATAATAACATGTACACACATTCTTCTATAAA [CACACA_site9344]”: the “gcPBM binding intensity (ln)” value stood at 9.82.
The result for “TCAAAGCACACATACACACACATATAGATTTATATA [CACACA_site6272]” reads 10.2; that for “TACGCGAAATGAATATGTACATATATGAGGGCATAT [XGTACX_site4293]”, 9.75.
Consider “ATGATGTGCTTTAAAAGTACTTAAGTTATATTCTTT [XGTACX_site7127]”, for which the “gcPBM binding intensity (ln)” value worked out at 9.7.
The result for “TAATTAAAATCATATACACACCCATATATATATATA [CACACA_site8524]” reads 10.
Regarding TATAAATTAAAATCAGTGCATATTTTGAAAAACCTC, the “gcPBM binding intensity (ln)” value came to 9.66.
In the case of “AAAAAACACGCACATACACACAAAAATGTTATAAAT [CACACA_site6188]”, the “gcPBM binding intensity (ln)” value was 10.2.
Consider “TATATATATATATATGCATGTACATATATTTGTTAT [TGCATGCA_site379]”, for which the “gcPBM binding intensity (ln)” value was found to be 10.4.
The result for “AATATTTTTTTATAAACACACATATATATAAATATA [CACACA_site3524]” reads 9.53.
On to “AAAGAAAGAAAACACACACACATATATATATATCAA [CACACA_site3743]”, for which the “gcPBM binding intensity (ln)” value is 10.9.
For “AATGTACACCCACCCACACACAAACAAATATATATA [CACACA_site5521]”, the “gcPBM binding intensity (ln)” value was 10.3.
Take “GACACAAAAAAATAATAATAATAATAATAATAAATA [XGTACX_negctrl_site145]”: the “gcPBM binding intensity (ln)” value came out at 9.75.
The result for “AATAAATAAAAATTATGTACATATATAAAAAATACA [XGTACX_site8581]” reads 9.82; that for “AAAAAAAAAAAAAAAACACACATACACGCACGCACA [CACACA_site7569]”, 10.8; that for “TATAAATATAAATACACACACACATCAATACAGATA [CACACA_site5850]”, 11.
The result for “TTACTCAAACAAACAAAAAAAAAAAAAAAAAAAAAA [TGCATGCA_negctrl_site457]” reads 8.89; that for “AACAAAAATGAAAAAACACACATAACATATATAAAT [CACACA_site740]”, 10.1; that for “ATCAAGCACGGACACACACACACACCCAGACCCCCA [CACACA_site4360]”, 10.6.
As to “GTATGAAATTATAATAGTACATATAAATAAAAAAAA [XGTACX_site8955]”, the “gcPBM binding intensity (ln)” value stood at 9.85.
The result for “GCCAAAAGGATATGCACACACACACCCATATATATA [CACACA_site2198]” reads 10.6; that for “ACATTCACAAAATTTTGTACACATATATATATATAT [XGTACX_site3518]”, 9.96; that for “ACAATTTACACTTAAACACACAAAAAAAAGTTATAT [CACACA_site7056]”, 9.98.
